The results in this text go back to PubChem BioAssay AID1497 (Sanford-Burnham Center for Chemical Genomics, 2009).

Screen size: about 93,000 compounds; about 500 (0.54%) were called active. Many of the other results were omitted from the sample, so actives are more common in it than they were. A number with no mark means an inactive call.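 How the source made its calls: active means primary inhibition of 50% or more at 10 µM, then 40% or more on retest; inactive means the rest.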

Sequence of Integrin beta-2 (Homo sapiens) + Integrin alpha-M (Homo sapiens) (P05107 whole entry, looked up, other chains not shown): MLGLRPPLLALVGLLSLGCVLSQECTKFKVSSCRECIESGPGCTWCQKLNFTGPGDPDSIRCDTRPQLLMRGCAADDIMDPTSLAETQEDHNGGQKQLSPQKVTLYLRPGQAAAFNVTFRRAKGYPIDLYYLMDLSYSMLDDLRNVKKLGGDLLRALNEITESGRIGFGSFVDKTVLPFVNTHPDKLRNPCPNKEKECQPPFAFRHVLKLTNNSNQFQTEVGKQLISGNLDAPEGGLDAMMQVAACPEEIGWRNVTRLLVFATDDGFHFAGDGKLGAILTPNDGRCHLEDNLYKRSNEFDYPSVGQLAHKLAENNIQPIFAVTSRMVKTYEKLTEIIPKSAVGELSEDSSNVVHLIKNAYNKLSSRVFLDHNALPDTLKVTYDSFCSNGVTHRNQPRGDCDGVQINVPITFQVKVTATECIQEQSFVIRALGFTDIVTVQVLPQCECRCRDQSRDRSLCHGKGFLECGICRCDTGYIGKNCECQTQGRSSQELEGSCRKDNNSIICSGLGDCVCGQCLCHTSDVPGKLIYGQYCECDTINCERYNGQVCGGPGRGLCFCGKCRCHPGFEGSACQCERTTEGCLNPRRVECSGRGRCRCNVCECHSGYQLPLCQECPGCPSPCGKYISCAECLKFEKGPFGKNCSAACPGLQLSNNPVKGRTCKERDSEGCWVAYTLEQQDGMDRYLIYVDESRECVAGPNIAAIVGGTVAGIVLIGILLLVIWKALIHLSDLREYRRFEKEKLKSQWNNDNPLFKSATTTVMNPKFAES

The assay has as its target Integrin beta-2 (Homo sapiens) + Integrin alpha-M (Homo sapiens) (UniProt P05107+P11215). Description: antagonists of integrin CD11b/CD18-fibrinogen binding – K562 cells, luminescence, primary screen (AID 1497). The conditions noted are these: K562 CD11b/CD18 adhesion to fibrinogen, ATPlite luminescence; at 10 µM; active compounds read high; Mn2+ added to activate the integrin. On the technique in general: ATP-based viability assays read luminescence as a measure of living cells.
On to `CCCc1c(C)nc2c(Br)cccc2c1Cl`, for which the inhibition (usually the drop in the measured response relative to a control, in per cent) was 13.2%. In the case of `CCOC(=O)/C(C#N)=C/c1ccc(N2CCN(Cc3ccccc3)CC2)cc1`, the inhibition was 82.1%.

With `CCC(=O)Nc1ccc2c(c1)nc(CCN1CCN(C)CC1)n2C`, the inhibition was 3.3%.

Take `COC(=O)c1ccccc1NC(=O)c1ccccc1NS(C)(=O)=O`: the inhibition was -14.9%. For the molecule `CC(C)C(=O)Nc1cccc(NC(=O)c2ccc([N+](=O)[O-])cc2Cl)c1`, the inhibition is -3.1%. On to `CC(C)(C)OC(=O)N/N=C/c1ccc(C(=O)O)cc1`, for which the inhibition is -1.8%. As to `CCCCC1N2CC3([N+](=O)[O-])CN1CC([N+](=O)[O-])(C2)C3(C)C` (stereo not given), the inhibition was -3.2%. As to `CC(C)N1C(=O)N(c2ccccc2)C(C)(O)CC1(C)C` (stereo not given), the inhibition was -10.1%. The result for `COc1ccc([N+](=O)[O-])cc1NC(=O)c1ccc(N(Cc2ccccc2C)S(C)(=O)=O)cc1` reads 4%; that for `Cc1ccc(-n2c(C)cc(C(=O)CSc3nnc4ccccn34)c2C)cc1`, 23.4%. As for `COc1ccc(C(=O)Nc2ccc(CN3CCOCC3)cc2)cc1`, the figure is -3.3%; as for `CCOC(=O)CSC1=C(C#N)C(c2sccc2C)CC(=O)N1` (stereo not given), 56.1% (active). With `N/C(=N\OC(=O)Nc1ccc(Cl)c(Cl)c1)c1ncc(C(F)(F)F)cc1Cl`, the inhibition was -4.4%. Take `Cc1ccc(C2CC(=O)NC(SCC(=O)OCc3ccccc3)=C2C#N)o1` (stereo not given): the inhibition was 29.9%. As for `COc1ccc([N+](=O)[O-])cc1NC(=O)C(C)OC(=O)C1c2ccccc2Oc2ccccc21` (stereo not given), the figure is 26.5%; as for `CCOC(=O)c1sc(NC(=O)CSc2ncccn2)c(C#N)c1C`, -4.4%; as for `CC(C)NC(=S)N1CCN(C(c2ccccc2)c2ccccc2)CC1`, -11.6%. The result for `COc1ccc(Cl)cc1NC(=O)CNc1ccccc1F` reads 0.4%; that for `Cc1nn(-c2ccccc2)c(Cl)c1/C=C/C(=O)c1ccc(O)cc1`, 25.9%.

Regarding `Cc1cc(SCC(=O)NCCN2C(=O)CSC2=O)nc2ccccc12`, the inhibition is 13%. As to `COCCCNC(=O)Cn1cc(/C=C(\C#N)C(=O)N2CCN(c3ccccc3)CC2)c2ccccc21`, the inhibition is 21.8%. The result for `Cc1nc2ccccc2cc1OCc1ccc(F)cc1` reads 98.8% (active). In the case of `Oc1c(Br)cccc1/C=N/Nc1c(F)c(F)c(F)c(F)c1F`, the inhibition is 99.8%. The result for `N#CCOc1ccc(C2=NO[C@@H]3[C@@H]4C[C@@H]([C@H]5C(=O)N(c6ccc7c(c6)OCO7)C(=O)[C@@H]45)[C@H]23)cc1` reads -2%. Consider `Cc1ccc(NC(=O)c2sc3nc(N)c(C#N)cc3c2N)cc1`, for which the inhibition is 10.7%.

In the case of `Cc1nnc(NC(=O)Cn2c(=O)sc3ccccc32)s1`, the inhibition is -2.7%. Consider `O=c1c(Cl)c(NCc2ccc(F)cc2Cl)cnn1C12CC3CC(CC(C3)C1)C2`, for which the inhibition is -4%. The result for `CCOc1ccc(S(=O)(=O)N/N=C(\C)c2ccc(Cl)c(Cl)c2Cl)cc1` reads 8.2%; that for `Cc1cc[n+](-c2[nH]c(=O)sc2/C=N/NC(=O)c2ccccc2[O-])cc1C`, -4.4%; that for `CCC(=O)NC(Nc1nc2ccc(C)cc2s1)(C(=O)OC)C(F)(F)F` (stereo not given), -4.9%. Consider `O=C(COC(=O)Cc1ccc(F)cc1)Nc1cc(S(=O)(=O)N2CCOCC2)ccc1N1CCCC1`, for which the inhibition was -0.6%. On to `COc1cccc(-c2nc3cc(C)ccc3o2)c1`, for which the inhibition is 21%. Regarding `Cc1ccc(NC(=O)CC2C(=O)N(Cc3ccccc3)C(=S)N2NC(=O)c2cccc(F)c2)c(C)c1` (stereo not given), the inhibition was 1.5%.

As for `CCCOC(=O)c1c(NC(=O)c2cnn3c2NC(c2ccccc2)CC3C(F)(F)F)sc2c1CCCC2` (stereo not given), the inhibition is -9.3%. The result for `O=C(CN1CCN(c2ccccn2)CC1)N1CCc2ccccc21` reads 5.5%. As for `CCOC(=O)c1csc(NC(=O)Nc2cccc(OC)c2)n1`, the inhibition is -1.6%. As for `O=C(Nc1cccc(F)c1)c1coc(=O)c(Br)c1`, the figure is -10.2%; as for `CC1(c2cccc([N+](=O)[O-])c2)CC(C)(C)N(C(=O)c2ccccc2)c2ccccc21` (stereo not given), 12.3%. Consider `CC(=O)N1CCN(C(=O)c2cccc(S(=O)(=O)Nc3ccc(C)cc3)c2)CC1`, for which the inhibition was -4.1%. As for `CCc1nc(C)cn1S(=O)(=O)c1cc(OC)c(C)cc1C`, the figure is 51.2% (active); as for `Cc1ccc(C)c(NC(CC(=O)c2ccccc2)C(=O)OCC(=O)c2cccs2)c1` (stereo not given), 2.1%; as for `COC(=O)C(NC(=O)c1ccc(OC)cc1)(Nc1ncc(S(=O)(=O)c2ccc([N+](=O)[O-])cc2)s1)C(F)(F)F` (stereo not given), 47.7%. In the case of `Cc1ccc(S(=O)(=O)C(C#N)c2nc3ccccc3nc2N2CCCC2)cc1C` (stereo not given), the inhibition is 63.1% (active). As for `CCCn1c(C)cc(/C=C(\C#N)C(=O)OCC(=O)Nc2cc(OC)c(OC)c(OC)c2)c1C`, the figure is 5.7%; as for `Cc1ccc(C)c(NC(=S)NCC(c2cccnc2)N2CCOCC2)c1` (stereo not given), -16.8%. For the molecule `CC(C)Nc1nnc(SCC(=O)/C=C2\N(C)c3ccccc3C2(C)C)s1`, the inhibition was 21.6%. Take `Cc1cc(C)c(NC(=S)N2CCCC2C(=O)O)c(C)c1` (stereo not given): the inhibition was -8.3%. In the case of `O=C(CCCCCNC(=O)c1ccccc1)N/N=C/c1ccccc1`, the inhibition is 9.3%. As for `O=C(Oc1ccc([N+](=O)[O-])cc1)c1ccc(Cl)c(S(=O)(=O)N2CCCCC2)c1`, the inhibition was 8.6%. As for `O=C(CC(O)(C(F)(F)F)C(F)(F)F)Nc1ccc(Cl)c(Cl)c1`, the inhibition was 89.5% (active). The result for `Cc1ccc(NC(=O)NC(=O)CSc2nnc(-c3ccc(OC(F)F)cc3)n2N)c(C)c1` reads 2.1%; that for `C/C(=N/NC(=O)C1COc2ccccc2O1)c1ccco1` (stereo not given), 4.4%; that for `O=[N+]([O-])c1ccc(N2CCN(S(=O)(=O)c3ccccc3)CC2)cc1N1CCc2ccccc2C1`, -22.4%. The result for `CC(C)(C)n1nnnc1C(c1ccc(F)cc1)N1CCN(Cc2ccc3c(c2)OCO3)CC1` (stereo not given) reads -11.6%; that for `COc1ccc(C2c3c(C)nn(-c4ccccc4)c3NC(=O)N2c2ccccc2)cc1` (stereo not given), 2.6%. For the molecule `Cc1nn(CCOc2ccccc2)c(=O)n1-c1ccccc1F`, the inhibition was -0.4%.

Take `COc1cc2c3c(c1)/C(=C1/SC(=S)NC1=O)C(=O)N3C(C)(C)C=C2C`: the inhibition was 92.6%. The result for `Cc1ccc2[nH]cc(CCNC(=O)c3ccc([N+](=O)[O-])cc3)c2c1` reads -25.6%; that for `Cc1c(Cl)cccc1NC(=O)Nc1ccc(C(=O)N2CCCC2)cc1`, 9.6%; that for `Nc1nnc(SCC(=O)Nc2ccc3nc(SCC(=O)Nc4ccccc4)sc3c2)s1`, 74%.

For `CCN1CCCC1CNc1ncnc2c1[nH]c1ccc(F)cc12` (stereo not given), the inhibition was -18.1%. As for `CCOc1ccc(NC(=O)c2ccccc2NS(C)(=O)=O)cc1`, the figure is -19.4%. The result for `Cc1cc(Br)ccc1SCC(=O)OCC(=O)NCc1ccc2c(c1)OCO2` reads 10.7%.

For `Cc1ccc(-c2nc(C)sc2CC(=O)OCC(=O)Nc2c(F)cccc2F)cc1`, the inhibition is 16.1%. As for `CCCN(CC1COc2ccccc2O1)C(=S)Nc1ccc(C)cc1` (stereo not given), the figure is 9.6%; as for `CCOc1ccc(NC(=O)COc2ccc(C(=O)NC3CCCc4ccccc43)cc2OC)cc1` (stereo not given), 1.8%; as for `COc1cc(OC)c(C(=O)OC(C)C(=O)Nc2cc(C(F)(F)F)ccc2Cl)cc1OC` (stereo not given), 26.7%. As for `Cc1cccc(NC(=O)c2ccccc2NC(=O)C(C)(C)C)n1`, the figure is -2%; as for `Cc1ccccc1NC(=O)CSC1=NCCN1`, -19.9%; as for `Cc1cc2ncn(CCCCOc3ccccc3)c2cc1C`, 63.9% (active). As for `C/C(=C/C(=O)N1CCN(C)CC1)C(=O)O`, the figure is -9.1%.

As for `COc1ccc(-c2csc(NC(=O)CCCc3cccs3)n2)cc1`, the inhibition was 6.2%. `COc1ccc(C(CC(=O)Nc2ccc(C)cc2)NC(=O)C(F)(F)F)cc1` (stereo not given): the inhibition is -24.1%. The result for `COC(=O)Cc1ccc(NC(=S)NCc2ccccc2)cc1` reads 0.4%. The result for `COC(=O)c1cc(Cl)c(NC(=O)c2ccco2)cc1OC` reads -6%; that for `Cc1nc2ccccc2cc1O`, 20.1%; that for `Cc1nn(-c2ccccc2)c(C)c1/C=C/C(=O)OC(C)C(N)=O` (stereo not given), -9.1%. As for `COc1ccc(C(=O)Nc2ccccc2C(=O)N/N=C/c2ccccc2OC)cc1`, the figure is 65.1% (active); as for `CCCn1c(SCC(=O)Nc2ccc(C)c(S(=O)(=O)N3CCOCC3)c2)n[nH]c1=O`, -10.9%. `CCc1ccc2oc(-c3ccc(N)cc3)nc2c1`: the inhibition is 62.3% (active). As for `CCC(C(=O)OCC(=O)Nc1c(Cl)cc(Cl)cc1Cl)c1ccccc1` (stereo not given), the figure is 14.9%; as for `Cc1ccccc1C(CC(=O)c1cccs1)C(C#N)C#N` (stereo not given), -1.8%. On to `C/C(=N\NS(=O)(=O)c1ccc(Cl)cc1)c1ccc(NC(=O)c2ccco2)cc1`, for which the inhibition is -3.6%. The result for `O=C(Nc1ccccc1)c1cccnc1Nc1ccccc1` reads -10.2%; that for `Cc1ccc(N/N=C2\COC(C)(C)CC2=O)cc1`, 4.6%; that for `N#C/C=C\Oc1ccc(Cl)cc1N`, 51.7% (active). With `Cc1nc2c(-c3ccccc3)c(C)[nH]n2c(=O)c1Cl`, the inhibition is -1.6%. For `COc1ccc(C(=O)Nc2ccccc2C(=O)N/N=C/c2ccc(O)c(OC)c2)cc1`, the inhibition is 106%. `Cc1ccc(NC(=S)NC(=O)/C=C/c2ccc(Cl)cc2)cc1`: the inhibition was 7.2%. As to `C=CCNC(=S)NNC(=O)COc1c(Cl)cc(Cl)cc1Cl`, the inhibition is -6.9%.
